Bioassay records as filed in PubChem BioAssay.
LDHA block – qHTS assay for inhibitors of human lactate dehydrogenase; activity change, % (values are at about 110 or 230 µM); L-lactate dehydrogenase A chain (Homo sapiens), P00338; AID 1347041, 2019; purified LDHA, NADH/diaphorase-resazurin fluorescence; hits give low values; 480,000 compounds, 0.15% hits; in the data active means activity change below about -30%; inconclusive means mostly about -25% to -30%;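 further: plate controls were DMSO wells for no effect and wells without enzyme for full effect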
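Resorufin fluorescence (ex540/em590), read at 0 and 20 min after diaphorase/resazurin addition, reports the NADH left after a 5 min room-temperature reaction of 2 nM human LDH5 with 0.06 mM NADH and 0.2 mM pyruvate.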
RGS4 inh – Inhibitors of Regulator of G Protein Signaling (RGS) 4: qHTS. Regulator of G-protein signaling 4 (Homo sapiens), P49798. Transcreener GDP fluorescence polarization, RGS4-accelerated GTP hydrolysis. Potency, µM (top dose mostly 114 µM), for the others: at the top dose activity change, negative = inhibition, hits mostly inhibitors. 390,000 compounds, 0.039% hits. AID 504845, 2011; further: potency means the concentration at half of the fitted maximal effect; on the % scale 0 is the no-effect control and ±100 the full control effect; nearly all actives have a fitted effect of over 75% in size
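MLSMR compounds (23 nl, pin-transferred) preincubated 10 min at room temperature with a 500nM (2x) first reagent, then RGS4 at 900nM (2x) plus Transcreener GDP mix added; fluorescence polarization (620/688 nm) read before and after 90 min at 30 °C.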
ASM inhibitor – Inhibitors of Secretory Acid Sphingomyelinase (S-ASM): qHTS; Sphingomyelin phosphodiesterase (Homo sapiens), P17405; placental ASM, HMU-PC fluorogenic substrate, 60 min; Potency, µM (top dose mostly 57.5 µM), inactives show at the top dose activity change, negative = inhibition, hits mostly inhibitors; 340,000 compounds, 0.006% hits; AID 504937, 2011; further: potency means the concentration at half of the fitted maximal effect
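Fluorescence read-out (Ex 386 nm, Em 447 nm) after stopping the reaction at pH 10. Enzyme: ASM from human placenta; substrate HMU-PC0, 9 uM final; 60 min, 37 °C. Compound preincubation 10 min, ambient temperature.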
mIDH1 inhibitor – qHTS for Inhibitors of mutant isocitrate dehydrogenase 1 (IDH1): qHTS; Potency, µM (doses to about 76.6 µM), without a hit: top-dose activity change, negative = inhibition, hits mostly inhibitors; Isocitrate dehydrogenase [NADP] cytoplasmic (Homo sapiens), O75874; IDH1-R132H enzyme, NADPH consumption, diaphorase/resazurin fluorescence; 390,000 compounds, 0.093% hits; further: potency means the concentration at half of the fitted maximal effect; on the % scale 0 is the no-effect control and ±100 the full control effect; nearly all actives have a fitted effect of over 65% in size
Target sequence (O75874 whole entry R132H, stated change not applied): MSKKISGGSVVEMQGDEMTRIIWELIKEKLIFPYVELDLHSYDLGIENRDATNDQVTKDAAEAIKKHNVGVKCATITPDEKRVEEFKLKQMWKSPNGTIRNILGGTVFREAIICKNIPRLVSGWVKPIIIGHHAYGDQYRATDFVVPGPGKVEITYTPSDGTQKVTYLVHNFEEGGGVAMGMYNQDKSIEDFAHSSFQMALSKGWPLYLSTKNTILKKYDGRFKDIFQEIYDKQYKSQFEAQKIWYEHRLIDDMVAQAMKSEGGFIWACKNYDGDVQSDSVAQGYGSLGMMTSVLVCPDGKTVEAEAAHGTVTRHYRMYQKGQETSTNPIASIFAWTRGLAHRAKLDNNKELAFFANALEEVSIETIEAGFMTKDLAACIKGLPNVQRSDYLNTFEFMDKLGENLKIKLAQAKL
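IDH1-R132H (0.5 ug/mL) preincubated 30 min with compound, then NADPH (0.016 mM) and alpha-KG (2 mM) added; 80 min at RT, pH 7.5. Remaining NADPH coupled via diaphorase/resazurin to fluorescence (540/590 nm); concentration-response curves normalized to no-enzyme control.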
ClpP mod – qHTS Assay for Activators of ClpP; Potency, µM (highest dose often 57.5 µM), without a hit: at the highest dose activity change, negative = active; ATP-dependent Clp protease proteolytic subunit (Bacillus subtilis (strain 168)), P80244; 340,000 compounds, 1.9% hits; purified B. subtilis ClpP, FRET peptide cleavage, 20 min; active means well fitted falling curve with a large enough effect; inconclusive means small, poorly fitted or top-dose-only effect; inactive means no such curve, though single readings can be large or run the other way; further: potency means the concentration at half of the fitted maximal effect; the source files actives as falling curves though it sought activators and does not explain the sign; nearly all actives have a fitted effect of over 65% in size
Target sequence (P80244 whole entry, looked up): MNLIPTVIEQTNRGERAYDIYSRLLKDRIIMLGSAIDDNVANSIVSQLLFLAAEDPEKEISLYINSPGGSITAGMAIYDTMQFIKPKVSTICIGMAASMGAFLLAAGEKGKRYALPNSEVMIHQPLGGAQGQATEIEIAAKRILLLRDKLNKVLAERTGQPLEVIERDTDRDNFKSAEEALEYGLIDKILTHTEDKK
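ClpP 10 microg/mL final, pH 8 Tris/KCl buffer with BSA, glycerol, Tween-20; compound pinned in; FRET-FV substrate; RT 20 min; Ex320/Em430; ΔFRET vs ADEP 5.8 microM, DMSO, no enzyme.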
Mito fusion act – qHTS Assay for Small Molecule Inhibitors of Mitochondrial Division or Activators of Mitochondrial Fusion | Potency, µM (series often up to 46.1 µM), for the others: at the top dose growth rescue (activation), most hits filed as activators | S. cerevisiae fusion-defective mutant growth rescue, CellTiterGlo 48 h | 320,000 compounds, 0.23% hits; further: potency means the concentration at half of the fitted maximal effect; % of control where 0% means no effect; nearly all actives have a fitted effect of over 45% in size
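Growth-rescue viability read-out: after 48 h at the non-permissive 37C in glycerol/ethanol YPEG, yeast mitochondrial fusion mutants are measured by CellTiterGlo luminescence; compounds (23 nl pinned per well) restoring growth score as division inhibitors or fusion activators.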
Active calls of the source: *; i = inactive; u = inconclusive; x = no result shown; [ ] = another dose, or the depositor's remark. Many of the other results were omitted from the sample, so hits are more common in it than they were. Unless noted, the call rests on the fitted dose curve; in most records, active means well fitted curve in the direction sought with a large enough effect; inconclusive means small, poorly fitted or top-dose-only effect, or another doubt; inactive means no such curve, though single readings can be large; an effect the other way counts as inactive or inconclusive.

SMILES	LDHA block	RGS4 inh	ASM inhibitor	mIDH1 inhibitor	ClpP mod	Mito fusion act
CCOC(=O)CSc1nc2sc3c(c2c(=O)n1C1CCCCC1)CCN(C)C3	3	-10%	19%	3%	28µM*	-1%
O=C(NCc1cccnc1)C12CC3CC(CC(Cl)(C3)C1)C2	2	-6%	2%	2%	-2%	3%
Fc1ccc(CNc2ccc3nnc(C(F)(F)F)n3n2)cc1	-11	x	x	x	x	x
COc1ccc(NS(=O)(=O)c2ccc3oc(=O)c4[nH]c(=O)c(=O)n(C)c4c3c2)cc1	-16	0%	0%	0%	20µM*	-8%
O=c1c2ccccc2n2c(-c3ccc(O)cc3)nnc2n1Cc1ccccc1Cl	10	x	x	x	x	x
Cc1cc(-n2c(C)cc(-c3csc(NC4CC4)n3)c2C)no1	0	x	x	x	x	x
CCOc1ccc(OCC)c(NS(=O)(=O)c2cc(-c3cnc(C)o3)ccc2C)c1	3	x	x	x	x	x
O=C(c1ccc2c(c1)CCN2S(=O)(=O)c1ccc(Cl)cc1)N1CCCC1	1	x	x	x	x	x
COc1cc(OC)c2c(OC)cccc2n1	1	23%	1%	0%	18µM*	0%
O=C(Nc1ccccc1Cl)N1CCN(c2ccccn2)CC1	0	5%	-1%	1%	22µM*	-1%
CCOc1ccc(-c2nc(C#N)c(N3CCCCCC3)o2)cc1	-6	-12%	1%	1%	6%	17%
c1ccc2oc(-c3ccc(Nc4nc(N5CCCCC5)nc(N5CCOCC5)n4)cc3)nc2c1	x	x	x	x	x	-1%
CCOC(=O)c1sc2nc(C(C)C)c3c(c2c1N)CC(C)(C)OC3	18	5%	i	2%	u	-2%
C=CCNC(=O)CSc1cc(C)c2cc(C)cc(C)c2n1	-10	x	x	x	x	x
COc1ccc(C2N(Cc3ccccc3)CC(=O)N2/N=C(\C)c2ccccc2)cc1 (stereo not drawn)	-4	27%	-4%	0%	16µM*	-8%
CCNC(=O)C(=O)N/N=C/c1cc([N+](=O)[O-])ccc1O	11	10%	-6%	8%	x	22µM*
Cc1cc(C(C)(C)C)cc(C)c1CS(=O)Cc1ccccc1F (stereo not drawn)	12	x	x	x	x	x
CCOc1ccc2c(=O)c(Oc3ccccc3OCC)coc2c1	1	15%	3%	8%	-5%	1%
CC(=O)c1ccc(OCCCN2CCCCC2)cc1	-32*	3%	0%	-5%	3%	-1%
CN1C(=O)c2ccccc2N(C)C1c1cccs1 (stereo not drawn)	5	-3%	247%	7%	20µM*	2%
CCC(c1nnnn1Cc1ccc(OC)cc1)N(CCCO)Cc1cc2cc3c(cc2[nH]c1=O)OCO3 (stereo not drawn)	2	-2%	60%	5%	22µM*	-3%
O=C(COC(=O)c1cc2ccccc2cc1O)Nc1ccc(F)cc1	9	x	x	x	x	x
CC1=NOC(=O)/C1=C\c1ccc(-c2cccc(Cl)c2)o1	-9	u	-8%	37µM*	u	-7%
Cc1ccc(S(=O)(=O)c2c(N)n(-c3ccccc3)c3nc4ccccc4nc23)cc1	-12	5%	i	-13%	x	5%
COc1cc(/C=N/NC(=O)c2nonc2C)ccc1O	9	-6%	-1%	0%	x	1%
SMILES	LDHA block	RGS4 inh	ASM inhibitor	mIDH1 inhibitor	ClpP mod	Mito fusion act
CCOC(=O)C(C)Oc1ccc2c(CC)cc(=O)oc2c1C (stereo not drawn)	5	12%	0%	4%	18µM*	3%
Cc1scc(C(=O)NCC2CCCCC2)c1C	-2	x	x	x	x	x
CCCCCC(=O)Nc1ccc(S(=O)(=O)Nc2nccnc2OC)cc1	-6	24%	-1%	-1%	25µM*	0%
Cc1ccc(-c2csc(-c3ccccc3)n2)cc1C	10	x	x	x	x	x
CCOC(=O)Cn1c(-c2ccccn2)nc2ccccc21	-12	15%	1%	3%	28µM*	1%
CCc1ccc(-n2nc(CO)c(C(=O)NCc3ccccn3)n2)cc1	2	-9%	x	2%	14µM*	x
COc1ccc(S(=O)(=O)N(Cc2ccccc2)c2ccccc2C(=O)Nc2ccccc2C(=O)NCc2ccco2)cc1	-1	-7%	-3%	-2%	22µM*	-1%
Nc1c(-c2ccccc2)nc(Cl)nc1-c1ccccc1	-2	16%[11.4 µM]	i	0%	32µM*	-3%
COc1ccc(N(C(=O)Cn2nnc(-c3ccc(F)cc3)n2)C(C)C(=O)NC2CCCC2)cc1 (stereo not drawn)	-1	4%	-5%	0%	x	27%
NS(=O)(=O)c1ccc(CCNS(=O)(=O)c2ccc(F)cc2)cc1	3	x	x	x	x	x
Cc1noc(N)c1C(=O)OCc1csc(-c2ccc(F)cc2)n1	7	x	x	x	x	x
COC(=O)c1sccc1-c1ccc(/C=N/OCc2c(Cl)cccc2Cl)o1	0	-37%	32%	0%	5µM*	2%
CC1Cc2cc(S(=O)(=O)NCCC(=O)Nc3cccc(C(F)(F)F)c3)ccc2N1C(=O)C1CC1 (stereo not drawn)	9	x	x	x	x	x
CCCOc1cccc(NC(=O)OC2CCN(C)CC2)c1	-5	-1%	0%	-3%	25µM*	-11%
O=C(O)CCc1ccc(-c2ccc(Br)cc2)n1NC(=O)c1ccc(O)cc1	0	x	x	x	x	x
CCC(NC(=O)c1ccc(C)s1)c1ccccc1 (stereo not drawn)	7	x	x	x	x	x
CCOC(=O)c1cc(C)[nH]c(=O)c1C#N	-1	-8%	i	3%	4%	18%
Cc1nccn1C(c1ccccc1)c1ccccc1	-34*	9%	2%	-5%	x	x
CCc1ccccc1Oc1nc(NCCOC)nc2cc(-c3ccccc3)sc12	-8	x	x	x	22µM*	x
O=C(OCc1ccccc1)N1CCC2CC1c1cc(N3CCNCC3)ccc12 (stereo not drawn)	-31*	x	x	-14%	-2%	x
